In PubChem BioAssay AID1159580 (chemical genetic matrix, 2015):
In all, about 5,500 compounds went through this assay and about 2,000 (36%) were called active. Another 18% or so got no clear call; they are omitted. No stated cut-off is given here; in the data, active means normalized growth mostly below about 0.91 (no sharp cut-off); inconclusive means no clear call, values can overlap the other calls; inactive means mostly above about 0.92. This is one part of the list.

Experiment: chemical genetic growth profiling, strain panel (AID 1159580);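 further: tested at 20 µM; growth read once vehicle control cultures reached saturation at 30 °C; 1 = growth at the plate median or of vehicle wells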
Details: S. cerevisiae deletion strains, growth OD

Measured: normalized growth

O=C(O)/C=C/C(O)c1ccc(Cl)cc1 (stereo not drawn)
inactive: locus YAL013W, strain DEP1, stronger effect = lower value 0.986 | locus YAL040C, strain CLN3, stronger effect = lower value 1.07 | locus YCL061C, strain MRC1 (second series), stronger effect = lower value 0.982 | locus YDR363W, strain ESC2, stronger effect = lower value 1.02 | locus YER002W, strain NOP16, stronger effect = lower value 1 | locus YMR263W, strain SAP30, stronger effect = lower value 0.983 | locus YMR307W, strain GAS1, stronger effect = lower value 1.03 | locus YNL153C, strain GIM3, stronger effect = lower value 0.997 | locus YNL175C, strain NOP13, stronger effect = lower value 0.997 | locus YNL197C, strain WHI3, stronger effect = lower value 0.986 | locus YNL224C, strain SQS1, stronger effect = lower value 0.98 | locus YOR083W, strain WHI5 (second series), stronger effect = lower value 0.998 | locus YPL241C, strain CIN2, stronger effect = lower value 0.985
